Screens from PubChem.
NCOA1 inh – inhibitors of human steroid receptor coactivator 1 (SRC1); Q15788; HEK293 GAL4-SRC1 luciferase reporter, luminescence; 360,000 compounds, 0.12% hits; inhibition, % at 3.6 µM;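 active means inhibition above the campaign mean plus 3 SD, with each screening campaign given its own cutoff, cut at about 60% in these data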;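 further: 0% = DMSO treated cells and 100% = gossypol at 36 µM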
NR5A2 inv ag – suppresses constitutive activity of human LRH-1. O00482. HEK293T StAR-luciferase reporter, LRH-1 transfected, 24 h. inhibition, % at 3.6 µM. 360,000 compounds, 0.13% hits;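 active means inhibition above the mean inhibition of all tested compounds plus 3 SD, cut at about 73% in these data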;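 further: 0% = DMSO wells and 100% = reporter-only cells lacking LRH-1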
Target sequence (O00482 whole entry, looked up): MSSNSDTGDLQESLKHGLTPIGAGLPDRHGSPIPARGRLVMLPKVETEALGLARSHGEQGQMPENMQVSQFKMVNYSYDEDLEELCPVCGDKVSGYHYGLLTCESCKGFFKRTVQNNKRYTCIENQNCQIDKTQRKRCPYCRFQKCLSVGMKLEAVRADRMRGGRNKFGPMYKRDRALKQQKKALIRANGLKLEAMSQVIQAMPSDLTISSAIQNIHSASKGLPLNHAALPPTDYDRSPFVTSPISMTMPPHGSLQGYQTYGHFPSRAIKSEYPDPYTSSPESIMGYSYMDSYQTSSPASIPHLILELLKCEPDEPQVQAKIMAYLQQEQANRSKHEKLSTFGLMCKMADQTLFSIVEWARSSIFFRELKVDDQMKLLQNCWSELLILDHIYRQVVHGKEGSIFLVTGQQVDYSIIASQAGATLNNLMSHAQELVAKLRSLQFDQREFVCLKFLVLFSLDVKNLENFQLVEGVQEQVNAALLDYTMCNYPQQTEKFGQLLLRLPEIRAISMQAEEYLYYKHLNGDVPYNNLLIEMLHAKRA
SRC3 inh – inhibits human SRC3 coactivator; HEK293 GAL4-SRC3 luciferase reporter, luminescence; inhibition, % at 3.6 µM; 360,000 compounds, 0.17% hits; AID 588352;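 active means inhibition above a per-campaign cutoff, the mean of all compounds plus 3 SD, cut at about 60% in these data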;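 further: 0% = DMSO-treated cells and 100% = gossypol-treated cells at 36 µM; higher means less SRC3-driven luciferase light from the GAL4 reporter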
COUP-TFII inh – NR2F2 (human) inhibition, primary screen; P24468; HEK293T NGFI-A luciferase reporter, luminescence; inhibition, % at 8.6 µM; 370,000 compounds, 0.7% hits; AID 686940;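 active means inhibition above a per-plate cutoff, mean inhibition of test wells between control levels plus 3 SD, cut at about 38% in these data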;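 further: cells cotransfected with COUP-TFII expression vector driving the NGFI-A reporter; 0% = median of COUP-TF2 test wells and 100% = reporter-only cells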
Gli-Sufu block – antagonists of Gli-Sufu signaling. Sufu-KO-LIGHT fibroblasts, Gli luciferase reporter luminescence. inhibition, % at 5 µM. 340,000 compounds, 0.74% hits. AID 588413;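 active means inhibition above about 55%, limit read from the data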;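 further: 0% = DMSO-treated cells and 100% = wells with medium but no cells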
SRC2 inh – inhibits human steroid receptor coactivator 2; Q15596; HEK293 GAL4-SRC2 luciferase reporter, luminescence; inhibition, % at 9 µM; 370,000 compounds, 0.17% hits;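 active means inhibition above the mean inhibition of all tested compounds plus 3 SD, set per campaign, cut at about 52% in these data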;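 further: 0% = DMSO treated cells and 100% = cells given Gossypol at 36 µM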
Gli antag conf – Gli-SUFU antagonism confirmation, single concentration. shares compounds with Gli-Sufu block. Sufu-KO-LIGHT cells, Gli luciferase reporter, luminescence. inhibition, % at 5 µM. 2,500 compounds, 40% hits;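 active means mean inhibition at 5 µM reaching about 45%, limit read from the data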;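 further: plate controls were DMSO-treated cells for no effect and wells lacking cells for full effect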
Gli cytotox – cytotoxicity counter-screen for Gli-SUFU antagonists; cytotoxicity, % at 5 µM; 2,500 compounds, 32% hits; Sufu-KO-LIGHT cells cytotoxicity, ATP luminescence; shares compounds with Gli-Sufu block;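 active means mean cytotoxicity at 5 µM above about 25%, limit read from the data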;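 further: cells exposed to compound overnight for roughly 16 to 18 hours; plate controls were DMSO wells with cells for no effect and medium without cells for full effect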
Wnt3a counter – counter-screen for Gli-SUFU antagonists: Wnt3a reporter inhibition. shares compounds with Gli-Sufu block. Wnt-LIGHT cells, Wnt3a-driven luciferase reporter, luminescence. inhibition, % at 6.25 µM. 2,500 compounds, 20% hits;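 active means mean inhibition above about 25%, limit read from the data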
Numbers without * were called inactive; x = not tested or not shown. The list is not random: actives were taken first. Their share in the collection is about 1.3%.

SMILES | NCOA1 inh | NR5A2 inv ag | SRC3 inh | COUP-TFII inh | Gli-Sufu block | SRC2 inh | Gli antag conf | Gli cytotox | Wnt3a counter
COc1cc(SC)ccc1C(=O)Nc1ccc(Br)cn1 | -43 | -68 | 24 | -6 | 20 | -49 | x | x | x
O=C1CCCN1CN1CCCCC1 | -5 | 18 | -16 | -29 | 99* | -5 | 13 | 22 | -14
O=C(Nc1cc(Sc2ccccn2)cc([N+](=O)[O-])c1)c1ccc(Cl)cc1 | -12 | -10 | -7 | 0 | 53 | -36 | 20 | 10 | -58
COc1cccc(NS(=O)(=O)c2ccc3c(c2)CCN3C(C)=O)c1 | 2 | 32 | 31 | 37 | 47 | 28 | x | x | x
C[C@H]1C2CC(OC(=O)NCc3ccc(Cl)cc3)C(C2)[C@H]2CCCCN21 (stereo partly drawn) | x | x | x | 3 | x | -12 | x | x | x
Cc1ccc(NS(=O)(=O)c2ccc(-c3ccc(=O)[nH]n3)o2)cc1Cl | 5 | 28 | 5 | -1 | 54 | 5 | 9 | -4 | 5
CC(C)CNC(=O)OCc1cn(Cc2cccc(F)c2)nn1 | x | x | x | -18 | x | -18 | x | x | x
O=C(/C=C/c1ccccc1Cl)Nc1cccc(S(=O)(=O)NC2=NCCCCC2)c1 | -25 | -42 | -2 | -40 | 51 | -40 | 12 | 10 | -151
O=C(Nc1cccc(S(=O)(=O)Nc2ccc(Cl)cc2)c1)c1ccc(Cl)nc1 | -9 | 58 | 22 | 82* | 68* | 24 | 64* | 39* | 23
CCOC(=O)C(=O)NCC(c1cccs1)S(=O)(=O)c1ccc(C)cc1 (stereo not drawn) | -18 | 1 | 4 | -5 | 0 | 2 | x | x | x
O=[N+]([O-])c1cccc(-c2nnc(C34CC5CC(CC(C5)C3)C4)o2)c1 | 10 | 5 | 9 | 4 | 77* | 16 | 11 | 7 | -14
CCOC(=O)N1CCN(c2cc(=O)n(-c3ccccc3Cl)c(=O)[nH]2)CC1 | 2 | 13 | -14 | 10 | 54 | -22 | 16 | 23 | 2
COc1ccc(S(=O)(=O)NC2CCCCCC2)cc1C(N)=O | -7 | -16 | -13 | 4 | 63* | 21 | 7 | 25 | -50
COC(=O)N1Cc2ccnnc2CC1c1ccccc1-c1ccc(F)cc1 (stereo not drawn) | x | x | x | -1 | x | 1 | x | x | x
CC1CC1C(=O)N1CCC(Oc2cccnc2)CC1 (stereo not drawn) | x | x | x | 3 | x | 2 | x | x | x
Cc1cccc(N(C)S(=O)(=O)c2ccc(-c3cnc(C4CC4)o3)cc2)c1 | -18 | 21 | 10 | -54 | 59* | 21 | 57* | 55* | -15
COc1ccc(OCC(O)Cn2c(=N)n(Cc3ccccc3)c3ccccc32)cc1 (stereo not drawn) | -1 | 15 | 11 | 1 | 52 | -5 | 33 | 31* | -14
CSCCC(=O)N(C)CC1CCCN(CCc2cccc(C(F)(F)F)c2)C1 (stereo not drawn) | 8 | -3 | 4 | 0 | 22 | 17 | x | x | x
O=C(N/N=C/c1cc(Cl)ccc1O)C(=O)Nc1ccccc1OC(F)(F)C(F)F | 37 | -13 | 68* | 18 | 55* | -2 | 64* | 46* | 64*
c1ccc(-c2c[n+]3c(n2-c2ccccc2)CCC3)cc1 | -22 | 10 | 12 | 9 | 60* | 13 | 69* | 19 | 17
COC(=O)C(C[N+](=O)[O-])C1=C(O)CC(C)(C)CC1=O (stereo not drawn) | x | x | x | -7 | x | 10 | x | x | x
C[C@@H]1CN(c2ccc(N3CCNC[C@@H]3C)cc2C#N)CCN1Cc1ccccc1 | x | x | x | 13 | x | -15 | x | x | x
Cc1csc(=Nc2cccnc2)n1Cc1ccco1 | -10 | 4 | 12 | -2 | 55* | 5 | 4 | 0 | -22
Cc1cc(N2CCN(c3ccc([N+](=O)[O-])c4cccnc34)CC2)c2ccccc2n1 | 7 | 2 | 19 | x | 25 | x | x | x | x
